In PubChem BioAssay (NCATS):
“And” between values parts separate entries of the source, which are not always exact repeats. Equal entries are not always repeated. Records with an inconclusive call do not appear. Some compounds were tested as several samples or in several runs, with calls that do not always agree. The source made the active and inactive calls. Calls come from the whole dose curve; as a rule, active = well fitted inhibition curve with a large enough effect; inconclusive = small, poorly fitted or top-dose-only effect; inactive = flat fitted curve, though single readings scatter.

These compounds were tested against Phospholipid hydroperoxide glutathione peroxidase GPX4 (Homo sapiens) (UniProt P36969) (assay: Primary qHTS Assay for Inhibitors of Recombinant Selenoprotein Glutathione Peroxidase 4 (GPX4) (AID 1845192; note: nearly all actives have a fitted effect of over 65% in size)). Conditions: recombinant GPX4, GR-coupled NADPH fluorescence, 15 min; series mostly up to 50 µM; activity change, negative = inhibition: at the top concentration.
Sequence of Phospholipid hydroperoxide glutathione peroxidase GPX4 (Homo sapiens) (P36969 whole entry, looked up): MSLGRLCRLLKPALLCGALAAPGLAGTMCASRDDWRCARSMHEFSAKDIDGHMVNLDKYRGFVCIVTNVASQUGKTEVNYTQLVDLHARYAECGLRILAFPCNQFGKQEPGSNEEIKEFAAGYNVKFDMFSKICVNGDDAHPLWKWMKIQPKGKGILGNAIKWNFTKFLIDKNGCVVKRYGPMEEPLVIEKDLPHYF
Description: Assay Provider: Elias S.J. Arner MD PhD.
Department of Medical Biochemistry and Biophysics
Karolinska Institutet, Solna, Stockholm, Sweden
Selenoprotein glutathione peroxidases (GPX), like the ubiquitously expressed GPX1 and the ferroptosis modulator GPX4, enact their antioxidant activities by reducing hydroperoxides using glutathione. […] GPX1 and GPX4 inhibitors have thus shown promise as anti-cancer agents. Existing inhibitors are often promiscuous, or modulate GPX activity only indirectly, so novel direct inhibitors identified through screening against GPX1 and GPX4 could be valuable. Here, we developed optimized glutathione reductase (GR)-coupled GPX assays for the biochemical high-throughput screen (HTS) of almost 12,000 compounds with known mechanisms of action. Initial hits were triaged using a GR counter-screen, assessed for isoform specificity using a separate GPX2 assay, and were assessed for general selenocysteine-targeting activity using a thioredoxin reductase (TXNRD1) assay. With this suite of assays, we identified novel GPX1/GPX2- and GPX4-specific inhibitors and can here present a validated pipeline for future discovery research for selenoprotein-targeting agents.
SEQUENCE No. (e.g., 1, 2, 3, etc.); […] (e.g., Cells, Incubation, Reagent, etc.); VALUE; DESCRIPTION.
1; Reagent 1; 3 uL; 333.33 nM GPx4 enzyme or no enzyme control in 1536-well, black, solid Greiner assay plate.
2; Compound; 25 nL; Kalypsis pin tool (Wako USA) equipped with a 1536-well pin head.
3; Incubation; 30 min; room temperature.
4; Reagent 2; 1 uL; 500 nM GR, 5 mM GSH, 2.5 mM NADPH solution
5; Reagent 3; 1 uL; 2.5 mM CHP in 50% EtOH.
6; Detection; Fluorescence; ViewLux microplate reader, excitation 340 nm and emission 450 nm.
7; Incubation; 15 min; room temperature.
8; Detection; Fluorescence; ViewLux microplate reader, excitation 340 nm and emission 450 nm.
NOTES (numbers refer to Sequence numbers above)
1. 3 µL of 333.33 nM GPX4 and 0.016% BSA in assay buffer (50 mM Tris-HCl, 2 mM EDTA (pH 7.5), 150 mM NaCl) was added to columns 3-48 of 1536-well plates using a BioRAPTR Flying Reagent Dispenser (Let's Go Robotics (LGR), Carlsbad, CA). A no-enzyme control (0.01% BSA in TES assay buffer) was added to columns 1-2.
2. 25 nL, library and DMSO controls were added to each well with a pin tool (Kalypsys).
3. The assay plates were incubated for 30 minutes at room temperature.
4. 1 µL of master mix (500 nM glutathione reductase (GR), 5 mM reduced glutathione (GSH), 2.5 mM NADPH in assay buffer) was added.
5. 1 µL of cumene hydroperoxide (CHP) ([2.5 mM] in 50% EtOH) was then added within 5 minutes to initiate the reaction. Final concentrations were: 200 nM GPX4, 1 mM GSH, 0.5 mM CHP, 0.5 mM NADPH, 100 nM GR, 0.01% BSA.
6. Initial fluorescence readout (t=0) at 340/450 nm was measured using a ViewLux multimodal detector (PerkinElmer, Waltham, MA).
8. Endpoint fluorescence readout (t=15) at 340/450 nm was measured 15 min after room temperature incubation.
% is set by controls: 0 for no effect and ±100 for the full control effect; potency is the fitted concentration of half-maximal effect.

| SMILES | outcome | activity change, negative = inhibition | Potency |
| --- | --- | --- | --- |
| N#CNC(=NCCCCCCOc1ccc(Cl)cc1)Nc1ccncc1 | inactive | – | – |
| COc1cc(C(=O)NC2CCN(C)CC2)ccc1Nc1ncc2c(n1)N(C1CCCC1)CCC(=O)N2C(C)C | – | 3.13% (inactive) | – |
| CN1C(C(=O)Nc2ccccn2)=C(O)c2sc(Cl)cc2S1(=O)=O | – | – | inactive |
| C[C@@H](NCc1cc2ccccc2[nH]1)c1cccc2ccccc12 | – | 4.43% (inactive) | – |
| Cn1cnc2c(F)c(Nc3ccc(Br)cc3F)c(C(=O)NOCCO)cc21 | – | 4.55% (inactive) | – |
| O=C(Nc1cc2cc[nH]c2cn1)c1ccccc1 | – | 5.07% (inactive) | – |
| Cn1cc(-c2cnn3c(N)c(Br)c([C@H]4CCCNC4)nc23)cn1 | – | – | inactive |
| CCOC(=O)C1=C(C)NC(=S)NC1c1cccc(O)c1 (stereo not given) | – | -12.9% (inactive) | – |
| COc1cc(OC)c(NC(=O)Nc2cc(C)on2)cc1Cl | inactive | – | – |
| COc1cc([C@@H]2c3cc4c(cc3[C@H](O)[C@H]3COC(=O)[C@@H]23)OCO4)cc(OC)c1OC | – | 0.253% (inactive) | – |
| C=C(C)[C@@H]1CC[C@]2(C)CC[C@]3(C)[C@H](CC[C@@H]4[C@@]5(C)CC[C@H](O)C(C)(C)[C@H]5CC[C@]43C)[C@@H]12 | inactive | – | – |
| CCCCOc1ccc(C(=O)Nc2ccc(F)cc2F)cc1 | – | 8.74% (inactive) | – |
| COc1ccc(C=Cc2cc(OC)c(OC)c(OC)c2)cc1NC(=O)[C@H](N)CO | – | -1.45% (inactive) | – |
| COc1ccc(Nc2nccc(NCCO)n2)cc1 | – | -11.1% (inactive) | – |
| c1ccc2c(Oc3nc(Nc4ccc(N5CCOCC5)cc4)c4ncn(C5CCCCC5)c4n3)cccc2c1 | – | -0.435% (inactive) | – |
| CCOC(=O)C=C[C@H](C[C@@H]1CCNC1=O)NC(=O)[C@@H](CC(=O)[C@@H](NC(=O)c1cc(C)on1)C(C)C)Cc1ccc(F)cc1 | – | 4.38% (inactive) | – |
| CCCCC(=O)O[C@]1(C(=O)CO)[C@@H](C)C[C@H]2[C@@H]3CCC4=CC(=O)C=C[C@]4(C)[C@@]3(F)[C@@H](O)C[C@@]21C | – | – | inactive |
| O=C1NCCc2[nH]c(-c3ccncc3)cc21 | – | -7.88% (inactive) | – |
| Cc1ncc(-c2ccnc(Nc3ccc(S(C)(=O)=O)cc3)n2)n1C(C)C | – | – | inactive |
| Cn1cc(C[C@@H](N)C(=O)O)c2ccccc21 | – | 0.696% [at 9.73 µM] (inactive) | – |

| SMILES | outcome | activity change, negative = inhibition | Potency |
| --- | --- | --- | --- |
| O=C(Nc1cccc(Nc2ncc(Br)c(NCCc3cnc[nH]3)n2)c1)N1CCCC1 | inactive | – | – |
| CCCCCCCCc1ccc(CCC(N)(CO)CO)cc1 | – | – | inactive |
| C=CC(=O)N1CCc2ccc(-n3c(=O)ccc4cnc5ccc(-c6cnn(C)c6)cc5c43)cc21 | – | -13% [at 27.8 µM] (inactive) | – |
| O=C(NC1CC1)c1cccc(-c2ccc3c(NC(=O)C4CC4)n[nH]c3c2)c1 | – | -3.08% (inactive) | – |
| Oc1ccc([C@@H]2Oc3ccc(O)cc3[C@@H]3CCC[C@@H]32)cc1 | – | -8.97% (inactive) | – |
| C[N+](C)([O-])CCNc1ccc(NCC[N+](C)(C)[O-])c2c1C(=O)c1c(O)ccc(O)c1C2=O | inactive | – | – |
| NC(=O)Nc1cc(-c2ccc(CN3CCOCC3)cc2)sc1C(N)=O | – | -13.9% (inactive) | – |
| OCCNC1CCCc2c1[nH]c1ccc(-c3ccccc3)cc21 (stereo not given) | – | -6.87% (inactive) | – |
| COc1cc(O)c2c(c1)C1OC1C[C@H](O)[C@H](O)C(=O)C=CC[C@H](C)OC2=O (stereo not given in full) | – | -6.27% (inactive) | – |
| O=[N+]([O-])c1cn2c(n1)OC[C@@H](OCc1ccc(OC(F)(F)F)cc1)C2 | – | -0.0871% (inactive) | – |
| CC(=O)SCC(Cc1ccccc1)C(=O)NCC(=O)OCc1ccccc1 (stereo not given) | inactive | – | – |
| CCc1nc(-c2cccc(C)c2)c(-c2ccnc(NC(=O)c3ccccc3)c2)s1 | – | -1.95% (inactive) | – |
| CCCc1nc(C(C)(C)O)c(C(=O)O)n1Cc1ccc(-c2ccccc2-c2nn[nH]n2)cc1 | – | – | inactive and 17.8 µM (active) |
| Cc1ccc(-n2[nH]c(C)c(N=Nc3cccc(-c4cccc(C(=O)O)c4)c3O)c2=O)cc1C | – | -23.7% (inactive) | – |
| O=C(CCCCCCC(=O)Nc1cccnc1)NO | – | 4.74% (inactive) | – |
| C[C@H](NC(=O)Cc1cc(F)cc(F)c1)C(=O)N[C@H](C(=O)OC(C)(C)C)c1ccccc1 | – | -7.9% (inactive) | – |
| CCc1c(O)cc(O)c(C(=O)c2ccc(OCCN3CCOCC3)c(OC)c2)c1CC(=O)N(CCOC)CCOC | – | 1.65% (inactive) | – |
| CCC[C@H]1C[C@H](C(=O)N[C@@H]([C@@H]2O[C@@H](SC)[C@@H](O)[C@@H](O)[C@@H]2O)[C@H](C)Cl)N(C)C1 | – | -3.55% (inactive) | – |
| C[C@@H]1CC[C@@]2(OC1)OC1CC3C4CC=C5CC(O)CCC5(C)C4CCC3(C)C1[C@@H]2C (stereo not given in full) | inactive | – | – |
| Oc1cc(-c2nc(-c3ccccc3)[nH]c2-c2ccncc2)ccc1Cl | – | – | inactive |
